Source: PubChem BioAssay (several laboratories)
Rows were chosen to be rich in hits. Some 3.1% of all compounds tested hit in one or more screens of this group.
ABHD5-PLIN5 inh – ABHD5-PLIN5 interaction inhibitors, primary screen, cell lysate, split luciferase complementation, luminescence; inhibition, % at 4 µM; Perilipin-5 (Homo sapiens) + 1-acylglycerol-3-phosphate O-acyltransferase ABHD5 (Homo …; Split G. princeps luciferase complementation, 4 h; AID 602281, 2012; 360,000 compounds, 0.78% hits;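 active = inhibition above the mean inhibition across every tested compound plus 3 SD, cut at about 22% in these data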
Target sequence (Q00G26 whole entry, looked up): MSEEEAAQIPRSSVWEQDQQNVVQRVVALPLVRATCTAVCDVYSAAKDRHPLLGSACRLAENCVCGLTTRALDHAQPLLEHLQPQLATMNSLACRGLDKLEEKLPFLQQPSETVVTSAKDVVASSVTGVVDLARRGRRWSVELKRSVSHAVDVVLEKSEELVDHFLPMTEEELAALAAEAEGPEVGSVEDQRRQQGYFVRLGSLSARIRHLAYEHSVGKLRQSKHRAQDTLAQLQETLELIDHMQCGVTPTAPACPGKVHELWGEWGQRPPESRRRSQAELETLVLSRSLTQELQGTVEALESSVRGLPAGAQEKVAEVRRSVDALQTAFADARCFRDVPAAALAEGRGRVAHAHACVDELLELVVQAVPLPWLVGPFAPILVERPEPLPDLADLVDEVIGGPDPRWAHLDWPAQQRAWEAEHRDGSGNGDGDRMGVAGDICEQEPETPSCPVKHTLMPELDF
Target sequence (Q8WTS1 whole entry, looked up): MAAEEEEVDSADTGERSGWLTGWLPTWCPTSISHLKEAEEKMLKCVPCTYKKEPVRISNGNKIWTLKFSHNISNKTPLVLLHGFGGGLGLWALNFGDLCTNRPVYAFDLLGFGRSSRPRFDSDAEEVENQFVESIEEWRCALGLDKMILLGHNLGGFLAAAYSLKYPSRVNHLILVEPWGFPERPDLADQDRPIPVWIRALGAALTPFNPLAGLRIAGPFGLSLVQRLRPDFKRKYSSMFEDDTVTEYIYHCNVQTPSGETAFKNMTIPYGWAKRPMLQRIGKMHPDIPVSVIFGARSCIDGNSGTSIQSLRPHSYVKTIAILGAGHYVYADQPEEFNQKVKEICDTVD
HIF-2a inh – HIF-2a reporter inhibitors, primary screen, luminescence, 786-0 RCC cells. 786-0 RCC cells HIF-2a reporter, luciferase luminescence, overnight. inhibition, % at 18.8 µM. 360,000 compounds, 0.72% hits. AID 624352, 2012;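 active = inhibition of the luminescence signal of 40% or more relative to plate controls, in a single-dose primary screen at 18.75 µM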
TRPM1 prom inh – inhibitors of MITF-dependent TRPM1 promoter reporter, primary screen, cell-based, SK-MEL-5, single point, luciferase. SK-MEL-5 TRPM1 promoter luciferase, 24 h. 330,000 compounds, 0.83% hits. inhibition, % at 12.5 µM;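 active = mean inhibition across replicates of 60% or more, whatever share of single replicates reaches that level; inconclusive = some that reach 60%, reason not given; inactive = mean inhibition across replicates below 60%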
Peg3 prom inh – Peg3 promoter-driven luciferase inhibitors, primary screen, cell-based, HeLa, luciferase luminescence. 360,000 compounds, 1.7% hits. inhibition, % at 20 µM. HeLa PEG-Prom luciferase reporter, overnight;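 active = inhibition of at least 50% at 20 µM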
KKLEB cytotox – cytotoxicity in KKLEB CF airway cells, primary screen, cytotoxicity control for CF NF-kB inhibitor project, cell-based, uHTS, fluorescence assay plates. activity change (cytotoxicity), % at 5 µM. 360,000 compounds, 0.36% hits. KKLEB CF airway cells viability, ATPlite luminescence, overnight; active compounds read low; cells stimulated with P. aeruginosa culture filtrate. AID 602141, 2011;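 active = corrected activity change at or below -50% at 5 µM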
CF NFkB block – inhibitors of PAF-induced NF-kB signaling, primary screen, cell-based, GFP fluorescence, uHTS. KKLEB NF-kB-GFP reporter, GFP fluorescence overnight. inhibition, % at 5 µM. 360,000 compounds, 0.86% hits. AID 588850, 2011;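 active = at least 50% inhibition at 5 µM, scaled per plate between neutral and stimulator controls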;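 also: PAF is a Pseudomonas aeruginosa culture filtrate used as stimulus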
Of the large screens only hits and unclear results are named; the others gave an inactive call.

N#Cc1c(N2CCOCC2)nc(-c2ccco2)c2c1CCCC2	ABHD5-PLIN5 inh 23
Cc1nccn1CC(=O)c1ccccc1	none (no result: TRPM1 prom inh)
COc1ccc(C(C(=O)NC2CCCC2)n2c(Cc3cc(F)cc(F)c3)nc3ccccc32)cc1 (centres undefined)	none (no result: TRPM1 prom inh, Peg3 prom inh, KKLEB cytotox, CF NFkB block)
CC1=NN(c2ccc(C)c(C)c2)C(=O)/C1=C\C=C\c1ccc([N+](=O)[O-])o1	TRPM1 prom inh 84, Peg3 prom inh 88
COc1ccc(-c2sc(Nc3ccc(F)c(F)c3F)nc2CCC(=O)NN)cc1	none
N=c1c2c(ncn1Cc1ccco1)Oc1ccc3ccccc3c1C2c1ccccc1 (centres undefined)	Peg3 prom inh 56.9
CCN(CC)CCOC(=O)c1cccc2c1-c1ccccc1C2O (centres undefined)	none
O=C(CCCN1C(=O)/C(=C/c2ccco2)SC1=S)Nc1ccccc1C(=O)O	none
CCN1CCN(CCCNC(=O)c2ccc3c(c2)NC(=O)/C(=C\c2cccc(C)c2)S3)CC1	TRPM1 prom inh 102, Peg3 prom inh 107
CCc1cccc2c1Sc1ccccc1CC2N1CCNCC1 (centres undefined)	TRPM1 prom inh 81, Peg3 prom inh 111
Cc1cc(C)n(-c2ccc(C(=O)Nc3ccc(C)c(S(=O)(=O)N4CCOCC4)c3)cc2)n1	TRPM1 prom inh 69.4
O=C(c1cccs1)N1CCN(C(=O)c2cccs2)C1=S	Peg3 prom inh 99
COc1ccc(C)cc1NS(=O)(=O)c1ccc(NC(=O)CN(c2cc([N+](=O)[O-])ccc2C)S(C)(=O)=O)cc1	Peg3 prom inh 64
CC(C)OC(=O)C(C(=O)C(F)(F)F)c1cc(NS(=O)(=O)c2ccc3ccccc3c2)c2ccccc2c1O (centres undefined)	ABHD5-PLIN5 inh 41.2
O=C(N/N=C/c1cccc2cccnc12)c1ccccc1O	TRPM1 prom inh 69
O=C(c1ccc([N+](=O)[O-])o1)N1CCN(c2nc3c(F)cc(F)cc3s2)CC1	TRPM1 prom inh 79
CC(C)C[C@@H](CO)N(Cc1ccccc1)S(=O)(=O)N(Cc1ccccc1)[C@@H](CO)CC(C)C	Peg3 prom inh 84.5
Nc1nc2c(c(=O)[nH]1)C(c1cccc3ccccc13)C1=C(N2)c2ccccc2C1=O (centres undefined)	none
COc1cc(C(=O)N2CCN(C)C(C)C2)ccc1OC1CCN(C(C)=O)CC1 (centres undefined)	none
CN1CCN(C2Cc3ccc(F)cc3Sc3cc(F)c(Cl)cc32)CC1 (centres undefined)	Peg3 prom inh 107.0
O=[N+]([O-])c1ccc(Sc2cc[n+]([O-])c3ccccc23)c([N+](=O)[O-])c1	TRPM1 prom inh 90
O=[N+]([O-])c1ccc(N/N=C/c2cn(-c3ccccc3)nc2-c2ccccc2)cc1	none
CS(=O)(=O)N1CCN(c2ccccc2NC(=O)c2ccc([N+](=O)[O-])o2)CC1	none
Cc1sc2ncnc(Nc3ccc(O)cc3)c2c1C	none
Cc1c(Cl)cccc1NC(CC(=O)c1ccccc1)C(=O)OCC(=O)c1cccs1 (centres undefined)	none
CCOc1cccc(C(=O)Nc2cccc(-c3nnc(-c4ccccc4)o3)c2)c1	Peg3 prom inh 75.8
CC(=O)Nc1ccc(S(=O)(=O)NNC(=O)c2cccc([N+](=O)[O-])c2)cc1	none
COCCCNc1nc2cc(OC)c(OC)cc2c2nc(-c3ccccc3)nn12	Peg3 prom inh 54.0
COc1ccc(Cc2nn3c(-c4ccccc4Br)nnc3s2)cc1	CF NFkB block 53
Cc1cc(C)c2nc(-c3ccccn3)cc(C(=O)N3CCCC3)c2c1	none
C[C@H]1CCC/C=C/[C@@H]2C[C@H](O)C[C@H]2[C@H](O)[C@H](S(=O)c2ccc(O)cc2)CC(=O)O1 (some centres undefined)	TRPM1 prom inh 83, Peg3 prom inh 52, CF NFkB block 66
C=CCn1c(=O)c2ccccc2n2nnc(C(=O)OCC)c12	none (no result: TRPM1 prom inh)
C[C@@H]1CCC[C@]2(O[C@H](CCO)C[C@H](O)[C@H]2O)O1	none
COC(=O)CCCn1c(C)cc(C(=O)CCl)c1C	Peg3 prom inh 51
COc1ccc(C2c3c(ncn(Cc4ccco4)c3=N)Oc3ccc4ccccc4c32)cc1 (centres undefined)	none
CCC(=Nc1ccccc1)C1=C(O)CCCC1=O	none (no result: TRPM1 prom inh)
Cc1ccc(C(C[N+](=O)[O-])c2c(-c3ccccc3O)[nH][nH]c2=O)cc1 (centres undefined)	Peg3 prom inh 96
COC(=O)C(C#N)C(=C1C(=O)CC(C)(C)CC1=O)c1ccc(O)cc1 (centres undefined)	KKLEB cytotox -50
CCOC(=O)c1ccc(N=Nc2c(C)c(C#N)c(O)[nH]c2=O)cc1	CF NFkB block 65
C/C(=N\NC(=O)c1ccc(F)cc1)c1ccccn1	none
CN(C(=O)c1cnc(N2CCN(c3ncccn3)CC2)c2ccccc12)c1ccc(Cl)cc1	Peg3 prom inh 62
Cc1cccc(NC(=O)c2nc[nH]c2C(=O)NCCCCCCNC(=O)c2[nH]cnc2C(=O)Nc2cccc(C)c2)c1	none
Cc1nn(-c2ccccc2)c(C)c1/C=N/NC(=O)c1cc(-c2ccccc2)n[nH]1	CF NFkB block 64
O=[N+]([O-])c1ccc(N=Nc2c(Cl)cc(O)cc2Cl)cc1	Peg3 prom inh 72, KKLEB cytotox -70, CF NFkB block 56
CN(C)CCOc1ccc2c(c1)C(=O)C(=Cc1ncc([N+](=O)[O-])n1C)C2	Peg3 prom inh 103.2 (no result: TRPM1 prom inh)
COc1ccc(C(C)(C)NC(=O)C2CCC(=O)N(C3CC3)C2)cc1OC (centres undefined)	none
COC(=O)c1cc(S(=O)(=O)n2nc(C)c(Br)c2C)c(Cl)cc1Cl	Peg3 prom inh 87.1
COc1cc2[nH]c(C(=O)N3CCc4ccccc43)cc2c(OC)c1OC	none
COc1ccc(CC2C(=O)NC(C)C(=O)N(C)C3Cc4ccc(cc4)Oc4cc(ccc4O)CC(C(=O)NC(C)C(=O)NC(C)C(=O)N2C)N(C)C3=O)cc1 (centres undefined)	HIF-2a inh 82, TRPM1 prom inh 98, Peg3 prom inh 97, CF NFkB block 88
COc1cc(S(=O)(=O)N2CCN(C(=O)c3cccs3)CC2)ccc1NC(C)=O	none (no result: TRPM1 prom inh)
CC(OC(=O)c1ccccc1O)C(=O)Nc1cccc(Cl)c1 (centres undefined)	none
